# Results filed as inconclusive are left out. Where a call stands in place of a potency, no number is given. Values without a mark were called inactive. Active and inactive are the calls of the source. Calls come from the whole dose curve; as a rule, active = well fitted curve in the direction sought with a large enough effect; inconclusive = small, poorly fitted or top-dose-only effect, or another doubt; inactive = no such curve, though single readings can be large; an effect the other way counts as inactive or inconclusive.
# Tests used:
# [1] = test system: NIH3T3; assay: qHTS assay to identify novel small-molecules to repurpose for Merkel cell carcinoma treatment (AID 1296009); conditions: MCC and control cell lines, CellTiter-Glo viability, 72 h; at 44.8 µM (top of the series) unless noted; note: nearly all actives have a fitted effect of over 60% in size
# In short: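 Cells exposed to NPC (8-point) and MIPE (11-point) compound dilutions for 72 hr at 37 degree celsius; viability read by CellTiter-Glo luminescence, normalized to no-cell and DMSO in-plate controls.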
# [2] = test system: C33A; assay: Primary qHTS to identify gynecologic anti-cancer compounds using libraries of approved drugs and bioactive compounds (AID 1345084); conditions: Gynecologic cancer cell panel viability, ATPlite luminescence, 48 h; series mostly up to 57.5 µM; note: nearly all actives have a fitted effect of over 55% in size; note: potency is the fitted concentration of half-maximal effect
# In short: (§1)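 Five-concentration response, 48 h; readout is ATP-driven luciferase luminescence.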
# [3] = test system: CASKI; assay: as above; conditions: Gynecologic cancer cell panel viability, ATPlite luminescence, 48 h; series mostly up to 57.5 µM
# In short: as §1
# [4] = test system: Es-2; assay: as above; conditions: Gynecologic cancer cell panel viability, ATPlite luminescence, 48 h; series mostly up to 57.5 µM
# In short: as §1
# [5] = test system: HeLa; assay: as above; conditions: Gynecologic cancer cell panel viability, ATPlite luminescence, 48 h; series mostly up to 57.5 µM
# In short: as §1
# [6] = test system: Hek293T; assay: as above; conditions: Gynecologic cancer cell panel viability, ATPlite luminescence, 48 h, control line for the selectivity index; series mostly up to 57.5 µM
# In short: as §1
# [7] = test system: JEG-3; assay: as above; conditions: Gynecologic cancer cell panel viability, ATPlite luminescence, 48 h; series mostly up to 57.5 µM
# In short: as §1
# [8] = test system: CAOV3; assay: as above; conditions: Gynecologic cancer cell panel viability, ATPlite luminescence, 48 h; series mostly up to 57.5 µM
# In short: as §1
smiles,measurement,setting,value
C=C(C(=O)OC)C1CCC2(C)C(O[C@@H]3O[C@H](CO)[C@@H](O)[C@H](O)[C@H]3O)CC(=O)C(C)C2C1O (some centres undefined),outcome,[1],inactive [at 17.4 µM]
same,Potency,[2],inactive
same,Potency,[3],inactive
same,Potency,[4],inactive
same,Potency,[5],inactive
same,Potency,[6],inactive
same,Potency,[7],inactive
COC1CCCC/C(C)=C/C2C=C(C)C(C)C3C(CC(C)C)NC(=O)C23C(=O)C1 (centres undefined),outcome,[1],inactive [at 17.4 µM]
same,Potency,[2],inactive
same,Potency,[3],inactive
same,Potency,[5],inactive
same,Potency,[6],inactive
same,Potency,[7],inactive
CC1=C(CC(=O)O)c2cc(F)ccc2C1=Cc1ccc(S(C)(=O)=O)cc1,Potency,[2],inactive
same,Potency,[8],inactive
same,Potency,[3],inactive
same,Potency,[4],inactive
same,Potency,[5],inactive
same,Potency,[6],inactive
same,Potency,[7],inactive
C[C@@H]1C(=O)O[C@H]2CC34[C@H]5C[C@@H](C(C)(C)C)C36[C@@H](OC(=O)[C@@H]6O)OC4(C(=O)O5)[C@]21O (some centres undefined),Potency,[2],inactive
same,Potency,[8],inactive
same,Potency,[3],inactive
same,Potency,[4],inactive
same,Potency,[5],inactive
same,Potency,[6],inactive
same,Potency,[7],inactive
CCN(c1cc(C#CCN2CCOCC2)cc(C(=O)NCc2c(C)cc(C)[nH]c2=O)c1C)C1CCC(N(C)CCOC)CC1 (centres undefined),outcome,[1],inactive
same,Potency,[2],inactive
same,Potency,[3],inactive
same,Potency,[4],inactive
same,Potency,[5],inactive
same,Potency,[6],inactive
same,Potency,[7],inactive
O=C(COc1ccc(Cl)cc1)NC1CCC(NC(=O)COc2ccc(Cl)cc2)CC1 (centres undefined),Potency,[2],inactive
same,Potency,[8],inactive
same,Potency,[3],inactive
same,Potency,[4],inactive
same,Potency,[5],inactive
same,Potency,[6],inactive
same,Potency,[7],inactive
O=c1ccn([C@@H]2O[C@H](CO)[C@@H](O)[C@H]2O)c(=O)[nH]1,outcome,[1],inactive
same,Potency,[2],inactive
same,Potency,[3],inactive
same,Potency,[4],inactive
same,Potency,[5],inactive
same,Potency,[6],inactive
same,Potency,[7],inactive
O=C(O[C@H]1[C@@H]2C[C@@H]3OC[C@@](O)([C@H]2[C@H](O[C@@H]2O[C@H](CO)[C@@H](O)[C@H](O)[C@H]2O)O3)[C@@H]1O)c1ccccc1,outcome,[1],inactive [at 17.4 µM]
same,Potency,[2],inactive
same,Potency,[3],inactive
same,Potency,[4],inactive
same,Potency,[5],inactive
same,Potency,[6],inactive
same,Potency,[7],inactive
CC(C)(O)c1ccc2c(c1)C(=O)CC1[C@](C)(CO)CCC[C@]21C (some centres undefined),Potency,[2],inactive
same,Potency,[8],inactive
same,Potency,[3],inactive
same,Potency,[4],inactive
same,Potency,[5],inactive
same,Potency,[6],inactive
same,Potency,[7],inactive
COC(=O)C1=CO[C@@H](O[C@@H]2O[C@H](CO)[C@@H](O)[C@H](O)[C@H]2O)[C@@H]2[C@@H](C)[C@@H](O)C[C@H]12,Potency,[2],inactive
same,Potency,[8],inactive
same,Potency,[3],inactive
same,Potency,[4],inactive
same,Potency,[5],inactive
same,Potency,[6],inactive
same,Potency,[7],inactive
CC1(C)CC2C3=CCC4C5(C)CCC(OC6OC(CO)C(O)C(OC7OC(CO)C(O)C(OC8OC(CO)C(O)C(OC9OC(COC%10OC(CO)C(O)C(O)C%10O)C(O)C(O)C9O)C8O)C7O)C6O)C(C)(C)C5CCC4(C)C3(C)CCC2(C(=O)O)CC1O (centres undefined),"activity change, negative = cytotoxicity",[2],6.53% [at 6.55 µM]
same,"activity change, negative = cytotoxicity",[8],3.47% [at 6.55 µM]
same,"activity change, negative = cytotoxicity",[3],-0.0614% [at 6.55 µM]
same,"activity change, negative = cytotoxicity",[4],1.92% [at 6.55 µM]
same,"activity change, negative = cytotoxicity",[5],-11.1% [at 6.55 µM]
same,"activity change, negative = cytotoxicity",[6],-9.53% [at 6.55 µM]
same,"activity change, negative = cytotoxicity",[7],6.92% [at 6.55 µM]
CC1=C2CC3OC3(C)CCC3OC3(C)CC2OC1=O (centres undefined),Potency,[2],inactive
same,Potency,[8],inactive
same,Potency,[3],inactive
same,Potency,[4],inactive
same,Potency,[5],inactive
same,Potency,[6],inactive
same,Potency,[7],inactive
CC1(CCC(=O)O)C(=O)C=CC23CC4CC(OC4(C)C2O)C13 (centres undefined),outcome,[1],inactive
same,Potency,[2],inactive
same,Potency,[3],inactive
same,Potency,[4],inactive
same,Potency,[5],inactive
same,Potency,[6],inactive
same,Potency,[7],inactive
CO[C@@H](Cc1ccc(OCCc2nc(-c3ccccc3)oc2C)c2ccsc12)C(=O)O,outcome,[1],inactive
same,Potency,[2],inactive
same,Potency,[3],inactive
same,Potency,[4],inactive
same,Potency,[5],inactive
same,Potency,[6],inactive
same,Potency,[7],inactive
C=C1C[C@]23C[C@H]1CC[C@H]2[C@]1(C)CCC[C@@]2(CO)C(=O)O[C@H]([C@H]21)[C@@H]3O,Potency,[2],inactive
same,Potency,[8],inactive
same,Potency,[3],inactive
same,Potency,[4],inactive
same,Potency,[5],inactive
same,Potency,[6],inactive
same,Potency,[7],inactive
CC1CCC23COC(=O)C2=CC(O)CC3C1(C)CCC1=CC(=O)OC1O (centres undefined),outcome,[1],inactive
same,Potency,[2],inactive
same,Potency,[3],inactive
same,Potency,[4],inactive
same,Potency,[5],inactive
same,Potency,[6],inactive
same,Potency,[7],inactive
Cc1c(N2C(=O)c3ccc(C(=O)O)cc3C2=O)c(=O)n(-c2ccccc2)n1C,outcome,[1],inactive
same,Potency,[2],inactive
same,Potency,[3],inactive
same,Potency,[4],inactive
same,Potency,[5],inactive
same,Potency,[6],inactive
same,Potency,[7],inactive
CCC(C)/C=C(C)/C=C/C1=CC2=C(Cl)C(=O)C(C)(OC(C)=O)C(=O)C2=CN1C1CCCCN(C(CCC(N)=O)C(=O)O)C1=O (centres undefined),Potency,[2],inactive
same,Potency,[8],inactive
same,Potency,[3],inactive
same,Potency,[4],inactive
same,Potency,[5],inactive
same,Potency,[6],inactive
same,Potency,[7],inactive
CC(=O)N(O)CCCCCN1C(=O)CCC1=O,Potency,[2],inactive
same,Potency,[8],inactive
same,Potency,[3],inactive
same,Potency,[4],inactive
same,Potency,[5],inactive
same,Potency,[6],inactive
same,Potency,[7],inactive
COc1cc(O[C@@H]2O[C@H](CO)[C@@H](O)[C@H](O)[C@H]2O)c(CCC(=O)OC[C@H]2O[C@@H](Oc3cc(OC)c(C4OC(=O)C(C)(O)C4O)cc3CCC(=O)O)[C@H](O)[C@@H](O)[C@@H]2O)cc1C1OC(=O)C(C)(O)C1O (some centres undefined),"activity change, negative = cytotoxicity",[2],-6.26% [at 11.6 µM]
same,"activity change, negative = cytotoxicity",[8],-7.94% [at 11.6 µM]
same,"activity change, negative = cytotoxicity",[3],-4.91% [at 11.6 µM]
same,"activity change, negative = cytotoxicity",[4],12.3% [at 11.6 µM]
same,"activity change, negative = cytotoxicity",[5],22.8% [at 11.6 µM]
same,"activity change, negative = cytotoxicity",[6],-1.4% [at 11.6 µM]
same,"activity change, negative = cytotoxicity",[7],-12.6% [at 11.6 µM]
C[C@@H]1O[C@@H](O[C@@H]2[C@@H](O)[C@@H](O)[C@H](O[C@@H]3[C@@H](O)[C@@H](O[C@]4(CO)O[C@H](CO)[C@@H](O)[C@@H]4OC(=O)/C=C/c4ccc(O)cc4)O[C@H](CO)[C@H]3OC(=O)/C=C/c3ccc(O)cc3)O[C@H]2C)[C@H](O)[C@H](O)[C@H]1O,outcome,[1],inactive [at 9.27 µM]
same,"activity change, negative = cytotoxicity",[2],0.544% [at 11.6 µM]
same,"activity change, negative = cytotoxicity",[3],-0.379% [at 11.6 µM]
same,"activity change, negative = cytotoxicity",[4],1.92% [at 11.6 µM]
same,"activity change, negative = cytotoxicity",[5],11% [at 11.6 µM]
same,"activity change, negative = cytotoxicity",[6],1.13% [at 11.6 µM]
same,"activity change, negative = cytotoxicity",[7],-6.75% [at 11.6 µM]
CC1C/C=C/C=C\CCCCC(O)C/C=C/C(=O)O1 (centres undefined),outcome,[1],inactive
same,Potency,[2],inactive
same,Potency,[3],inactive
same,Potency,[4],inactive
same,Potency,[5],inactive
same,Potency,[6],inactive
same,Potency,[7],inactive
COC(=O)[C@@]1(C)CC[C@]2(C(=O)O[C@@H]3O[C@H](CO)[C@@H](O)[C@H](O)[C@H]3O)CC[C@]3(C)C(=CCC4[C@@]5(C)CC[C@H](O[C@@H]6O[C@H](C(=O)O)[C@@H](O)[C@H](O)[C@H]6O)C(C)(C)C5CC[C@]43C)[C@@H]2C1 (some centres undefined),"activity change, negative = cytotoxicity",[2],-14.8% [at 11.6 µM]
same,"activity change, negative = cytotoxicity",[8],-1.21% [at 11.6 µM]
same,"activity change, negative = cytotoxicity",[3],-4.58% [at 11.6 µM]
same,"activity change, negative = cytotoxicity",[4],-0.312% [at 11.6 µM]
same,"activity change, negative = cytotoxicity",[5],-10.5% [at 11.6 µM]
same,"activity change, negative = cytotoxicity",[6],-3.38% [at 11.6 µM]
same,"activity change, negative = cytotoxicity",[7],-1.5% [at 11.6 µM]
CC1(C)C(O)CCC2(C)C1C(O)C=C1COC(=O)C12O (centres undefined),Potency,[2],inactive
same,Potency,[8],inactive
same,Potency,[3],inactive
same,Potency,[4],inactive
same,Potency,[5],inactive
same,Potency,[6],inactive
same,Potency,[7],inactive
CON(C)C(=O)N1N=C(c2cc(F)ccc2F)S[C@@]1(CCCN)c1ccccc1,Potency,[2],inactive
CC1CCC2(NC1)OC1C(=O)C3C4CCC5CC(O[C@@H]6O[C@H](CO)[C@@H](O)[C@H](O)[C@H]6O[C@@H]6O[C@@H](C)[C@H](O)[C@@H](O)[C@H]6O)CCC5(C)C4CCC3(C)C1C2C (some centres undefined),Potency,[2],inactive
same,Potency,[8],inactive
same,Potency,[3],inactive
same,Potency,[4],inactive
same,Potency,[5],inactive
same,Potency,[6],inactive
same,Potency,[7],inactive
Cc1cc(C)c(S(=O)(=O)N(Cc2ccc(-c3cccc(S(C)(=O)=O)c3)cc2)Cc2ccc(C(F)(F)F)o2)c(C)c1,outcome,[1],inactive
same,Potency,[2],inactive
same,Potency,[3],inactive
same,Potency,[4],inactive
same,Potency,[5],inactive
same,Potency,[6],inactive
same,Potency,[7],inactive
Cc1ccc(Sc2cncc3sc(C(N)=O)cc23)cc1,outcome,[1],inactive
same,Potency,[8],inactive
same,Potency,[4],inactive
same,Potency,[5],inactive
same,Potency,[6],inactive
CC(CO[C@@H]1O[C@H](COC(=O)/C=C/c2ccc(O)c(O)c2)[C@@H](O)[C@H](O)[C@H]1O)C1(O)COC(=O)C1 (some centres undefined),Potency,[2],inactive
same,Potency,[8],inactive
same,Potency,[3],inactive
same,Potency,[4],inactive
same,Potency,[5],inactive
same,Potency,[6],inactive
Cc1cc(N2CCCCC2)nc2ccccc12,Potency,[2],inactive
same,Potency,[8],inactive
same,Potency,[3],inactive
same,Potency,[4],inactive
same,Potency,[5],inactive
same,Potency,[6],inactive
O=C(O)[C@H]1CCCC[C@H]1C(=O)N1CCc2ccccc2[C@H]1CN1C(=O)c2ccccc2C1=O,Potency,[2],inactive
same,Potency,[8],inactive
same,Potency,[3],inactive
same,Potency,[4],inactive
same,Potency,[5],inactive
same,Potency,[6],inactive
same,Potency,[7],inactive
Clc1ccc2c(c1)C1=NCCN1c1c(-c3noc(C4CC4)n3)ncn1-2,outcome,[1],inactive
same,Potency,[2],inactive
same,Potency,[3],inactive
same,Potency,[4],inactive
same,Potency,[5],3.16 µM (active)
same,Potency,[6],inactive
same,Potency,[7],inactive
O=C(NN1CCCCC1)c1nn(-c2ccc(Cl)cc2Cl)c(-c2ccc(C#Cc3ccc(C(F)(F)F)cc3)s2)c1CNS(=O)(=O)N1CCCC1,outcome,[1],inactive
same,Potency,[2],inactive
same,Potency,[3],inactive
same,Potency,[4],inactive
same,Potency,[5],inactive
same,Potency,[6],inactive
same,Potency,[7],inactive
OC[C@H]1O[C@@H](n2cnc3c(NCc4ccc(O)cc4)ncnc32)[C@H](O)[C@@H]1O,outcome,[1],inactive
same,Potency,[8],inactive
same,Potency,[4],inactive
same,Potency,[6],inactive

# From PubChem BioAssay (NCATS)
